Data from the supplement of paper PMC6555819.

Assays:
Experiment in all cases: PBM binding z-score (relative to random genomic background probes); higher = stronger binding; sequences stand for … in GC…GCGATTGACAGCGTAGAATGAAGG
[1] = tested on: PPARg:RXRa DBDmut IVT, anti-RXR (DBD mutation: RXRa K156A/R161A, NR concentration 270 nM, RXRa partner concentration 90 nM)
Method in brief: (§1)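 Scanned fluorescence from custom Agilent 4×180K protein-binding microarrays was regression-normalized. Binding z-scores use random background probes as reference. Ligand-free nuclear receptor dimers were incubated on the arrays for 1 h and detected with antibodies against each partner (one per run).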

[2] = tested on: PPARg:RXRa IVT, anti-PPARg (NR concentration 270 nM, RXRa partner concentration 90 nM)
Method in brief: as §1

[3] = tested on: PPARg DBDmut:RXRa IVT, anti-PPARg (DBD mutation: PPARg1 K132A/R137A, NR concentration 270 nM, RXRa partner concentration 90 nM)
Method in brief: as §1

[4] = tested on: PPARg DBDmut IVT, anti-PPARg (DBD mutation: PPARg1 K132A/R137A, NR concentration 270 nM)
Method in brief: as §1

[5] = tested on: PPARg homodimer (NR concentration 180 nM)
Method in brief: as §1

[6] = tested on: PXR:RXRa (NR concentration 270 nM, RXRa partner concentration 90 nM)
Method in brief: as §1

[7] = tested on: PXR homodimer (NR concentration 270 nM)
Method in brief: as §1

[8] = tested on: RARa:RXR (NR concentration 270 nM, RXRa partner concentration 90 nM)
Method in brief: as §1

[9] = tested on: RARa homodimer (NR concentration 270 nM)
Method in brief: as §1

[10] = tested on: RARb:RXRa (NR concentration 270 nM, RXRa partner concentration 90 nM)
Method in brief: as §1

## CAAACTAGGTCAGAGAGGTCAAAGTCCGTGCGTA
[1]
  PBM binding z-score: 7.7
[2]
  PBM binding z-score: 8.02
[3]
  PBM binding z-score: 1.22
[4]
  PBM binding z-score: 0.373
[5]
  PBM binding z-score: 4.15
[6]
  PBM binding z-score: 6.24
[7]
  PBM binding z-score: 10.2
[8]
  PBM binding z-score: 6.29
[9]
  PBM binding z-score: 2.07
[10]
  PBM binding z-score: 4.84

## GGAACGAGGGCCAGTTGATAGCAGAGTTTGATGG
[1]
  PBM binding z-score: 0.134
[2]
  PBM binding z-score: -0.54
[3]
  PBM binding z-score: -0.953
[4]
  PBM binding z-score: -0.88
[5]
  PBM binding z-score: -0.513
[6]
  PBM binding z-score: -0.515
[7]
  PBM binding z-score: -0.158
[8]
  PBM binding z-score: -0.522
[9]
  PBM binding z-score: -1.03
[10]
  PBM binding z-score: 0.217

## ACTCGGAGGACAAAGGTCAGACCTACGCCAGTGA
[1]
  PBM binding z-score: 0.683
[2]
  PBM binding z-score: 3.73
[3]
  PBM binding z-score: 0.128
[4]
  PBM binding z-score: -0.307
[5]
  PBM binding z-score: 3.27
[6]
  PBM binding z-score: 4.16
[7]
  PBM binding z-score: 0.401
[8]
  PBM binding z-score: 5.43
[9]
  PBM binding z-score: 1.5
[10]
  PBM binding z-score: 4.5

## TTTTGTAGATCAATAGAGGTTAAGAAAGTGCGCT
[1]
  PBM binding z-score: 1.22
[2]
  PBM binding z-score: 1.99
[3]
  PBM binding z-score: 1.51
[4]
  PBM binding z-score: 1.54
[5]
  PBM binding z-score: 1.32
[6]
  PBM binding z-score: 3.37
[7]
  PBM binding z-score: 0.915
[8]
  PBM binding z-score: 2.2
[9]
  PBM binding z-score: 1.45
[10]
  PBM binding z-score: 1.15

## GCTAGCAGGCCATTTGGGTCACTCAATGACGGGC
[1]
  PBM binding z-score: 1.95
[2]
  PBM binding z-score: 2.3
[3]
  PBM binding z-score: -1.31
[4]
  PBM binding z-score: -1.12
[5]
  PBM binding z-score: -0.589
[6]
  PBM binding z-score: 0.628
[7]
  PBM binding z-score: 0.0652
[8]
  PBM binding z-score: 0.69
[9]
  PBM binding z-score: -0.931
[10]
  PBM binding z-score: 1.63

## CCTACTGGGCCATTCAGTGGTCATTGATCATATG
[1]
  PBM binding z-score: 3.99
[2]
  PBM binding z-score: 3.43
[3]
  PBM binding z-score: -0.19
[4]
  PBM binding z-score: -0.875
[5]
  PBM binding z-score: -0.524
[6]
  PBM binding z-score: -0.597
[7]
  PBM binding z-score: -0.649
[8]
  PBM binding z-score: -0.725
[9]
  PBM binding z-score: -0.259
[10]
  PBM binding z-score: 0.368

## TTACCATGGTGAGCTGAGGTCGTTGATCCAACTC
[1]
  PBM binding z-score: -0.23
[2]
  PBM binding z-score: 0.397
[3]
  PBM binding z-score: -0.517
[4]
  PBM binding z-score: -0.449
[5]
  PBM binding z-score: -0.916
[6]
  PBM binding z-score: 1.87
[7]
  PBM binding z-score: -0.0892
[8]
  PBM binding z-score: 1.14
[9]
  PBM binding z-score: -0.905
[10]
  PBM binding z-score: 0.272

## TATCGGAGGACACGAAGGTCAGAGCTTTCCAGAG
[1]
  PBM binding z-score: 0.135
[2]
  PBM binding z-score: 1.54
[3]
  PBM binding z-score: -0.485
[4]
  PBM binding z-score: -0.6
[5]
  PBM binding z-score: 1.67
[6]
  PBM binding z-score: 1.9
[7]
  PBM binding z-score: 1.2
[8]
  PBM binding z-score: 2.05
[9]
  PBM binding z-score: 0.593
[10]
  PBM binding z-score: 3.22

## TAGCCTAGGTCATGGGCCAGAATACCACGCGAAC
[1]
  PBM binding z-score: 1.38
[2]
  PBM binding z-score: 3.09
[3]
  PBM binding z-score: -0.303
[4]
  PBM binding z-score: -0.638
[5]
  PBM binding z-score: 0.86
[6]
  PBM binding z-score: 1.54
[7]
  PBM binding z-score: -0.601
[8]
  PBM binding z-score: 2.51
[9]
  PBM binding z-score: 0.121
[10]
  PBM binding z-score: 3.73

## CCGACTGGGGCAAAGGTAACCATACTCAGTACGA
[1]
  PBM binding z-score: 4.95
[2]
  PBM binding z-score: 5.05
[3]
  PBM binding z-score: -0.085
[4]
  PBM binding z-score: -0.917
[5]
  PBM binding z-score: 0.706
[6]
  PBM binding z-score: 0.067
[7]
  PBM binding z-score: -0.401
[8]
  PBM binding z-score: 1.14
[9]
  PBM binding z-score: -0.0329
[10]
  PBM binding z-score: 0.906

## AGAACGAGGGCACGCTGAGTTGACAGCAGAGTAG
[1]
  PBM binding z-score: 3.94
[2]
  PBM binding z-score: 3.77
[3]
  PBM binding z-score: 1.38
[4]
  PBM binding z-score: 0.377
[5]
  PBM binding z-score: 0.462
[6]
  PBM binding z-score: 1.46
[7]
  PBM binding z-score: -0.0837
[8]
  PBM binding z-score: 1.24
[9]
  PBM binding z-score: -0.654
[10]
  PBM binding z-score: 2.57

## CCTGACAGGTGAGAAGGTAACTCAGCCTCGATTA
[1]
  PBM binding z-score: 1.12
[2]
  PBM binding z-score: 0.913
[3]
  PBM binding z-score: -0.717
[4]
  PBM binding z-score: -0.671
[5]
  PBM binding z-score: 0.832
[6]
  PBM binding z-score: -0.216
[7]
  PBM binding z-score: -0.0629
[8]
  PBM binding z-score: 0.621
[9]
  PBM binding z-score: -0.07
[10]
  PBM binding z-score: 0.751

## CCGACTGGAGCAAGGTTACCATAACGCACAGCCA
[1]
  PBM binding z-score: 1.3
[2]
  PBM binding z-score: 0.76
[3]
  PBM binding z-score: -0.802
[4]
  PBM binding z-score: -0.726
[5]
  PBM binding z-score: 0.608
[6]
  PBM binding z-score: 0.248
[7]
  PBM binding z-score: -0.0714
[8]
  PBM binding z-score: 0.527
[9]
  PBM binding z-score: -0.0817
[10]
  PBM binding z-score: 0.876

## ACTTTTAGTTGAGACGAGGGCAACCGATAGGTTG
[1]
  PBM binding z-score: 0.771
[2]
  PBM binding z-score: 0.663
[3]
  PBM binding z-score: 1.4
[4]
  PBM binding z-score: 1.16
[5]
  PBM binding z-score: 0.208
[6]
  PBM binding z-score: 1.33
[7]
  PBM binding z-score: 0.341
[8]
  PBM binding z-score: 1.59
[9]
  PBM binding z-score: 0.167
[10]
  PBM binding z-score: 1.24

## GCTCGGAGGGCAAGGTCAGAGCTTTGTCCGTAGA
[1]
  PBM binding z-score: 0.731
[2]
  PBM binding z-score: 1.11
[3]
  PBM binding z-score: -2.58
[4]
  PBM binding z-score: -1.43
[5]
  PBM binding z-score: 2.03
[6]
  PBM binding z-score: 2.07
[7]
  PBM binding z-score: -0.437
[8]
  PBM binding z-score: 2.52
[9]
  PBM binding z-score: -0.775
[10]
  PBM binding z-score: 3.76

## GGAACGAGGGCAAAGTTGATACCATCTGTCGACG
[1]
  PBM binding z-score: 3.89
[2]
  PBM binding z-score: 3.91
[3]
  PBM binding z-score: 0.382
[4]
  PBM binding z-score: -0.0769
[5]
  PBM binding z-score: 0.593
[6]
  PBM binding z-score: 1.61
[7]
  PBM binding z-score: 0.644
[8]
  PBM binding z-score: 2.09
[9]
  PBM binding z-score: 0.0395
[10]
  PBM binding z-score: 2.42

## ATCTCTAGGTAAGACTCAGTTGAGTGAAGAACGC
[1]
  PBM binding z-score: 1.79
[2]
  PBM binding z-score: 0.839
[3]
  PBM binding z-score: 0.212
[4]
  PBM binding z-score: 0.517
[5]
  PBM binding z-score: 0.307
[6]
  PBM binding z-score: -0.135
[7]
  PBM binding z-score: 0.188
[8]
  PBM binding z-score: -0.38
[9]
  PBM binding z-score: 0.696
[10]
  PBM binding z-score: 0.11

## AGAATGAGATTATACGTAGATCAGGGAAGAAAGT
[1]
  PBM binding z-score: -0.76
[2]
  PBM binding z-score: -0.334
[3]
  PBM binding z-score: 0.931
[4]
  PBM binding z-score: 0.37
[5]
  PBM binding z-score: -0.24
[6]
  PBM binding z-score: -0.502
[7]
  PBM binding z-score: 0.417
[8]
  PBM binding z-score: -0.447
[9]
  PBM binding z-score: 0.366
[10]
  PBM binding z-score: -0.409

## CAAACTAGGTCAAGAGGTCAGAGTCCGCTTCCCG
[1]
  PBM binding z-score: 8.57
[2]
  PBM binding z-score: 8.53
[3]
  PBM binding z-score: 2.77
[4]
  PBM binding z-score: 1.17
[5]
  PBM binding z-score: 6.51
[6]
  PBM binding z-score: 5.04
[7]
  PBM binding z-score: 0.812
[8]
  PBM binding z-score: 6.67
[9]
  PBM binding z-score: 3.26
[10]
  PBM binding z-score: 5.15

## GTACGAAGGTGAATAGGTCGTTGATGAGTAGGCG
[1]
  PBM binding z-score: 1.5
[2]
  PBM binding z-score: 2.19
[3]
  PBM binding z-score: -0.159
[4]
  PBM binding z-score: -0.129
[5]
  PBM binding z-score: 0.859
[6]
  PBM binding z-score: 0.754
[7]
  PBM binding z-score: -0.215
[8]
  PBM binding z-score: 1.75
[9]
  PBM binding z-score: 0.356
[10]
  PBM binding z-score: 2.01

## AGTCAAAGTTCATCTCGGTAACGTAAGATATGCT
[1]
  PBM binding z-score: 0.386
[2]
  PBM binding z-score: 2.85
[3]
  PBM binding z-score: 1.54
[4]
  PBM binding z-score: 1.05
[5]
  PBM binding z-score: 2.38
[6]
  PBM binding z-score: 4.97
[7]
  PBM binding z-score: 4.44
[8]
  PBM binding z-score: 3.65
[9]
  PBM binding z-score: 1.33
[10]
  PBM binding z-score: 5.06

## ACAGACTGGTGATGAAGGTAACTCAGGCTATCAT
[1]
  PBM binding z-score: -0.615
[2]
  PBM binding z-score: -0.401
[3]
  PBM binding z-score: 0.194
[4]
  PBM binding z-score: -0.143
[5]
  PBM binding z-score: -0.6
[6]
  PBM binding z-score: -0.651
[7]
  PBM binding z-score: -0.0629
[8]
  PBM binding z-score: -0.424
[9]
  PBM binding z-score: 0.115
[10]
  PBM binding z-score: -0.396

## GCAGCCAGGTGAAACGCAGGTAACTCAGGGTGGC
[1]
  PBM binding z-score: 1.32
[2]
  PBM binding z-score: 1
[3]
  PBM binding z-score: -1.26
[4]
  PBM binding z-score: -1.53
[5]
  PBM binding z-score: -1.44
[6]
  PBM binding z-score: -0.698
[7]
  PBM binding z-score: -1.29
[8]
  PBM binding z-score: 0.121
[9]
  PBM binding z-score: -2.03
[10]
  PBM binding z-score: 0.362
